Assay results reported in PubChem BioAssay AID1159580 (chemical genetic matrix, 2015).
Screen size: about 5,500 compounds; about 2,000 (36%) were called active. Another 18% or so got no clear call; they are omitted. Cut-off read from the data, not from the text of the source: active = normalized growth mostly below about 0.91 (no sharp cut-off); inconclusive = no clear call, values can overlap the other calls; inactive = mostly above about 0.92. This is one part of the list.

Assay: chemical genetic growth profiling, strain panel (AID 1159580);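 note: tested at 20 µM; growth read once vehicle control cultures reached saturation at 30 °C; 1 = growth at the plate median or of vehicle wells; lower values mean less growth of the strain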
Details: growth OD
[1] = S. cerevisiae deletion strains, locus YAL013W, strain DEP1, active compounds read low
[2] = S. cerevisiae deletion strains, locus YBR229C, strain ROT2, active compounds read low
[3] = S. cerevisiae deletion strains, locus YDL101C, strain DUN1, active compounds read low
[4] = S. cerevisiae deletion strains, locus YDR150W, strain NUM1, active compounds read low
[5] = S. cerevisiae deletion strains, locus YEL061C, strain CIN8, active compounds read low
[6] = S. cerevisiae deletion strains, locus YGR078C, strain PAC10, active compounds read low
[7] = S. cerevisiae deletion strains, locus YHR030C, strain SLT2, active compounds read low
[8] = S. cerevisiae deletion strains, locus YHR087W, strain rtc3, active compounds read low
[9] = S. cerevisiae deletion strains, locus YJR043C, strain POL32, active compounds read low
[10] = S. cerevisiae deletion strains, locus YJR075W, strain HOC1, active compounds read low
[11] = S. cerevisiae deletion strains, locus YLR039C, strain RIC1, active compounds read low
[12] = S. cerevisiae deletion strains, locus YLR058C, strain SHM2 (second series), active compounds read low
[13] = S. cerevisiae deletion strains, locus YLR085C, strain ARP6, active compounds read low
[14] = S. cerevisiae deletion strains, locus YLR262C, strain YPT6, active compounds read low
[15] = S. cerevisiae deletion strains, locus YML094W, strain GIM5, active compounds read low
[16] = S. cerevisiae deletion strains, locus YMR219W, strain ESC1, active compounds read low
[17] = S. cerevisiae deletion strains, locus YMR263W, strain SAP30, active compounds read low
[18] = S. cerevisiae deletion strains, locus YNL153C, strain GIM3, active compounds read low
[19] = S. cerevisiae deletion strains, locus YNL298W, strain CLA4 (second series), active compounds read low
[20] = S. cerevisiae deletion strains, locus YNL322C, strain KRE1, active compounds read low
[21] = S. cerevisiae deletion strains, locus YNR030W, strain Alg12, active compounds read low
[22] = S. cerevisiae deletion strains, locus YPL055C, strain LGE1, active compounds read low
[23] = S. cerevisiae deletion strains, locus YPL241C, strain CIN2, active compounds read low
[24] = S. cerevisiae deletion strains, locus YPR135W, strain CTF4, active compounds read low

Measured: normalized growth

NC(=S)c1ccc(Oc2ccc(Cl)cc2)nc1
active: [1] 0.064 | [2] 0.0587 | [3] 0.0679 | [4] 0.0611 | [5] 0.0551 | [6] 0.0731 | [7] 0.0713 | [8] 0.0597 | S. cerevisiae deletion strains, locus YJL187C, strain SWE1, active compounds read low 0.0568 | [9] 0.0583 | [10] 0.0782 | [11] 0.0764 | [12] 0.0563 | [13] 0.0896 | [14] 0.0758 | [15] 0.0624 | [16] 0.0569 | [17] 0.0585 | S. cerevisiae deletion strains, locus YMR307W, strain GAS1, active compounds read low 0.112 | [18] 0.0622 | [19] 0.0667 | [20] 0.0647 | [21] 0.0581 | [22] 0.0942 | [23] 0.0912 | [24] 0.194 | S. cerevisiae strains, strain wild type, active compounds read low 0.0499

N#Cc1ccc(Oc2ccc(Cl)cc2)nc1
inactive: [1] 1.04 | [2] 0.975 | [3] 0.944 | S. cerevisiae deletion strains, locus YDL134C, strain PPH21, active compounds read low 0.985 | [4] 1.01 | [5] 0.977 | [6] 1 | S. cerevisiae deletion strains, locus YGR229C, strain SMI1, active compounds read low 0.987 | [7] 0.86 | [8] 0.992 | [9] 0.984 | [10] 0.968 | [11] 1.09 | [12] 0.966 | [13] 1.05 | [14] 1.05 | [15] 1.03 | [16] 0.971 | [17] 1.02 | [18] 0.986 | [19] 0.977 | [20] 0.98 | [21] 1.02 | S. cerevisiae deletion strains, locus YOL006C, strain TOP1, active compounds read low 0.903 | [22] 1.14 | [23] 0.886 | [24] 1.2
